Screens from PubChem.
Hits are enriched below; roughly 7.5% of the tested compounds scored in any of these assays.
ELG1 repair inh: qHTS screen for small molecules that inhibit ELG1-dependent DNA repair in human embryonic kidney (HEK293T) cells expressing luciferase-tagged ELG1; HEK293T ELG1-luciferase reporter, luminescence, 16 h; DNA damage induced by 5-fluorouridine; Potency, µM (highest dose often 46.1 µM), actives largely listed as inhibitors; 330,000 compounds, 2.3% hits; AID 504467, 2011; also: nearly all actives have a fitted effect of over 55% in size
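In this reporter screen, reduction of luminescence relative to DMSO vehicle indicated activity. Compounds and 5-fluorouridine were added together to 2,000 cells per well, incubated for 16 hr at 37 °C, then developed with ONE-Glo.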
RORg inh: qHTS for inhibitors of ROR gamma transcriptional activity; Nuclear receptor ROR-gamma (Mus musculus), P51450; Drosophila S2 Gal4-RORgamma UAS-luciferase reporter, 20 h; Potency, µM (doses to about 53.6 µM), actives largely listed as inhibitors; 310,000 compounds, 5.4% hits; AID 2551, 2010; also: nearly all actives have a fitted effect of over 60% in size
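Using a luciferase readout, inhibitors were identified by reduced reporter activity in Drosophila cells coexpressing a copper-inducible Gal4–ROR gamma fusion and UAS-driven Photinus luciferase, incubated 20 hr after 700 uM copper sulfate.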
VP16 counter: VP16 counterscreen qHTS for inhibitors of ROR gamma transcriptional activity | 310,000 compounds, 3.5% hits | Drosophila S2 Gal4-VP16 UAS-luciferase, luminescence, 20 h | Potency, µM (top dose mostly 53.6 µM), most hits filed as inhibitors | AID 2546, 2010;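 also: Gal4-VP16 expression switched on by copper sulfate through the metallothionein promoter; nearly all actives have a fitted effect of over 50% in size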
B2AR arrestin: qHTS assay of beta-arrestin-biased ligands of beta2-adrenergic receptor. beta-arrestin recruitment to beta2AR, cell-based reporter. Beta-2 adrenergic receptor (Homo sapiens), P07550. 330,000 compounds, 0.02% hits. Potency, µM (series often up to 46.1 µM), usual class: activators; also: nearly all actives have a fitted effect of over 65% in size
TSHR antag: Antagonists of the Thyroid Stimulating Hormone Receptor: HTS campaign; TSHR-expressing cells, TSH-stimulated cAMP HTRF, 2 h; stronger effect = lower value; activity change, negative = inhibition, % at 11.5 µM; 330,000 compounds, 0.2% hits;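 active = activity change below a set negative limit, meaning inhibition stronger than a set level, cut at about -70% in these data; inconclusive = activity change between two set negative limits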
Target sequence (P16473 whole entry, looked up): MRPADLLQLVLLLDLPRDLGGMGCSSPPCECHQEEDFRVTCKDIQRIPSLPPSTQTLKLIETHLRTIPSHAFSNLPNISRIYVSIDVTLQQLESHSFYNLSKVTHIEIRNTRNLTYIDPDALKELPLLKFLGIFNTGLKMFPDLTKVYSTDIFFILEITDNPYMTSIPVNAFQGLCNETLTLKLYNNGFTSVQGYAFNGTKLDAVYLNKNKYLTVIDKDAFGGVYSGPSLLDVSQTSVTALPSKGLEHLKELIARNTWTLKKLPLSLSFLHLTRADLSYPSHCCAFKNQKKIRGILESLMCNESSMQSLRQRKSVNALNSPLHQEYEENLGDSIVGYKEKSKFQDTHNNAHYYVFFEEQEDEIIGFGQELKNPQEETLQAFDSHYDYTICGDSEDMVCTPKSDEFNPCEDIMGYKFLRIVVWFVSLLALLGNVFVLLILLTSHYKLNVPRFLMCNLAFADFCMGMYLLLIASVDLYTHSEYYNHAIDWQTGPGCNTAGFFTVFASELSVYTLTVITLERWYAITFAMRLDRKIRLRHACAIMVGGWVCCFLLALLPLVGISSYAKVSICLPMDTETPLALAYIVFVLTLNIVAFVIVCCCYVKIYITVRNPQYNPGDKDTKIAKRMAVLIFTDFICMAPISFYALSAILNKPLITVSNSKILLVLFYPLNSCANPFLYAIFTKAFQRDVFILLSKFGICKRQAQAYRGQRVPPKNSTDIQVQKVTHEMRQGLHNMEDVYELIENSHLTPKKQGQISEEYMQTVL
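Antagonism was scored as loss of TSH-driven cAMP in TSHR cells, stimulated with 4nM TSH (EC80) for 2 hours at 37 deg C and detected by homogeneous HTRF competition immunoassay.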
A number is an active result; . = inactive; ? = inconclusive; / = no result given; [ ] = remark or other dose. Unless noted, calls follow the shape of the dose curve; as a rule, active = well fitted curve in the direction sought with a large enough effect; inconclusive = small, poorly fitted or top-dose-only effect, or another doubt; inactive = no such curve, though single readings can be large; an effect the other way counts as inactive or inconclusive.

SMILES	ELG1 repair inh	RORg inh	VP16 counter	B2AR arrestin	TSHR antag
CC1(C)CCc2cc(-c3ccnc(=S)[nH]3)ccc2O1	?	1.8µM	3.2µM	.	.
COc1cc(-c2noc(CCCC(=O)NCc3ccccc3)n2)cc(OC)c1OC	18µM	.	.	.	.
COc1ccc(C(CNC(=O)CCNC(=O)c2ccc(Br)cc2)N2CCOCC2)cc1 (centres undefined)	.	/	/	.	.
O=C(COc1ncnc2ccc(Br)cc12)Nc1ccc(N2CCOCC2)cc1	.	.	.	.	.
O=C(CCNS(=O)(=O)c1ccccc1)OCC(=O)c1ccc[nH]1	.	/	/	.	/
CCOC(=O)c1sc2nc(C)nc(NCc3ccc(F)cc3)c2c1C	7.3µM	.	.	.	.
Cn1c(N)c(-c2nc3cccnc3n2C)sc1=S	?	.	.	.	.
CCc1ccn2cc(-c3ccc4c(c3)OCO4)nc2c1	?	1.12µM	4.47µM	.	.
C=CCn1c(Oc2cc(C)ccc2C)nc2c1c(=O)n(C)c(=O)n2C	?	.	.	.	.
Cc1onc(-c2ccccc2)c1C(=O)N/N=C/c1cn(C)c2ccccc12	?	11.2µM	?	.	.
COc1cc(/C=N/Nc2nc(-c3ccc(S(=O)(=O)N(C)C)cc3)cs2)ccc1O	11.6µM	?	.	.	.
COc1ccc(Oc2ncc3nc(C)c(=O)n(C4CC4)c3n2)cc1	/	.	.	/	/
CC(=O)Nc1ccc(C(=O)n2cnc3cc(C)c(C)cc32)cc1	.	.	.	.	.
CCOc1ccc(N2CC(C(=O)Nc3c(C)n(C)n(-c4ccccc4)c3=O)CC2=O)cc1 (centres undefined)	.	.	.	.	.
COc1cc(Nc2cc(C)nc3nc(C)nn23)cc(OC)c1OC	?	.	13µM	.	.
Cn1c(CCc2ccc(N)cc2)nc2ccccc21	?	11µM	?	.	.
COC(=O)c1ccc(Oc2cc(C)nc(-n3nc(C)cc3C)n2)cc1	?	0.282µM	3.16µM	.	.
CCOC(=O)c1c(C)oc2c1C(=O)c1ccccc1C2=O	7.3µM	?	.	.	.
N#C/C(=C/C=C/c1ccccc1)C(=O)Nc1ccccc1	5.8µM	.	.	.	.
CCOc1cc2sc(N3CCC(C(=O)NCCCN4CCCC4=O)CC3)nc2cc1Br	.	.	.	.	.
CCC(C(=O)NCCC1=CCCCC1)n1nc(C)c2c(C)n(-c3ccccc3)nc2c1=O (centres undefined)	.	4.5µM	.	.	.
Cc1cc(Cl)ccc1OCC(=O)NC(=S)Nc1ccc(Cl)cn1	?	5.62µM	.	.	.
NCCC[C@@H](CC(=O)N[C@@H]1CCNC[C@H]1C(=O)N[C@H](CC(=O)N[C@@H](CCC(=O)O)CC(=O)O)Cc1c[nH]c2ccccc12)NC(=O)C[C@H](Cc1ccccc1)NC(=O)[C@@H]1CNCC[C@H]1N	/	.	.	/	/
C=CCn1c(C)cc(C(=O)COC(=O)[C@@H](NC(=O)c2ccccc2Cl)C(C)C)c1C	?	14µM	13µM	.	.
COc1ccc(NC(=S)N2CCN(c3ccccn3)CC2)cc1	.	.	.	.	.
SMILES	ELG1 repair inh	RORg inh	VP16 counter	B2AR arrestin	TSHR antag
COc1ccc(NC(=S)N=Nc2c(O)[nH]c3ccccc23)cc1	?	1.3µM	3.5µM	.	.
Cc1ccc(-c2ccc(CO)o2)cc1N	?	.	.	.	.
CCOC(=O)c1ccc(-c2ccc(CO)o2)cc1	?	11µM	?	.	.
N#Cc1cccc(CS(=O)(=O)c2ccccc2)c1	/	.	.	/	/
O=C(Nc1cc(Cl)cc(Cl)c1)C1CCC(=O)N1Cc1ccccc1Cl (centres undefined)	.	?	16µM	.	.
COc1ccccc1/C=C/C=N/NC(=O)c1ccncc1	.	5.62µM	11.2µM	.	.
CNC(=O)C(=O)Nc1nc(C23CC4CC(CC(C4)C2)C3)cs1	?	.	.	.	.
